Our source for the outcome and AC50 values is PubChem BioAssay (EPA / NIEHS).

Results filed as inconclusive are left out. The source made the active and inactive calls. Rule for the calls, unless noted: active = hit-call score of the fitted dose curve at least 0.9, where 1 is the maximum; inactive = score below 0.9.

Read-out in test [1]: NAD(P)H dehydrogenase [quinone] 1 (NQO1), NQO1 (gene 1728)
The experiment in a line: LTEA_HepaRG_NQO1: Life Technologies and Expression Analysis (LTEA) Assay for NAD(P)H dehydrogenase [quinone] 1 (NQO1) using HepaRG (AID 2283526). To be noted: mRNA level, 48 h; actives raise or lower the signal. Put shortly: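 qRT-PCR read-out (Fluidigm TaqMan), normalized to three housekeeping genes, after 48 h chemical exposure of HepaRG cells. Concentrations: eight points, top 100 uM, half-log steps, 0.5% DMSO vehicle. Gain or loss of signal fitted relative to DMSO.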

Read-out in test [2]: Nuclear factor erythroid 2-related factor 2 (Homo sapiens) (UniProt Q16236)
The test is described as follows: LTEA_HepaRG_NFE2L2: Life Technologies and Expression Analysis (LTEA) Assay for Nuclear factor erythroid 2-related factor 2 (NFE2L2) Transcription Factor using HepaRG (AID 2283527). To be noted: mRNA level, 48 h; actives raise or lower the signal. Put shortly: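 Human liver HepaRG line treated in duplicate for 48 h with an eight-point series topping at 100 uM. Gene expression of NFE2L2 by qRT-PCR, bidirectionally fitted against the vehicle control.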

Read-out in test [3]: succinate dehydrogenase complex iron sulfur subunit B (SDHB), SDHB (gene 6390)
The experiment in a line: LTEA_HepaRG_SDHB: Life Technologies and Expression Analysis (LTEA) Assay for succinate dehydrogenase complex iron sulfur subunit B (SDHB) using HepaRG (AID 2283528). To be noted: mRNA level, 48 h; actives raise or lower the signal. Put shortly: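 SDHB transcript level read by TaqMan qRT-PCR, housekeeping-normalised (ACTB, GAPDH, POLR2A), after 48 h chemical treatment of plated HepaRG cells; eight concentrations top 100 uM, half-log steps, 0.5% DMSO, duplicates; fitted both directions against DMSO.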

Read-out in test [4]: Signal transducer and activator of transcription 3 (Homo sapiens) (UniProt P40763)
The experiment in a line: LTEA_HepaRG_STAT3: Life Technologies and Expression Analysis (LTEA) Assay for Signal transducer and activator of transcription (STAT3) using HepaRG (AID 2283529). To be noted: mRNA level, 48 h; actives raise or lower the signal. Put shortly:
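In this transcriptional endpoint, HepaRG cultures receive test chemicals at up to 100 uM for 48 h, tested in duplicate. STAT3 mRNA is normalized to ACTB, GAPDH and POLR2A.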

Read-out in test [5]: sulfotransferase 2A1 (SULT2A1), SULT2A1 (gene 6822)
The test is described as follows: LTEA_HepaRG_SULT2A1: Life Technologies and Expression Analysis (LTEA) Assay for sulfotransferase 2A1 (SULT2A1) using HepaRG (AID 2283531). The note with it: mRNA level, 48 h; actives raise or lower the signal. Put shortly:
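HepaRG, 48 h chemical exposure, 8-pt half-log curve from 100 uM in 0.5% DMSO, duplicates. Readout: TaqMan qRT-PCR of SULT2A1 mRNA, housekeeping-normalized. Bidirectional fit vs DMSO baseline.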

Read-out in test [6]: Transforming Growth Factor (TGFA), TGFA (gene 7039)
The test is described as follows: LTEA_HepaRG_TGFA: Life Technologies and Expression Analysis (LTEA) Assay for Transforming Growth Factor (TGFA) using HepaRG (AID 2283532). To be noted: mRNA level, 48 h; actives raise or lower the signal. Put shortly: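 Gene expression of TGFA was quantified by qRT-PCR after human HepaRG cells were treated for 48 h with test chemicals (eight concentrations, highest 100 uM, 0.5% DMSO). Activity in either direction was fitted relative to DMSO.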

Read-out in test [7]: Transforming Growth Factor (TGFB1), TGFB1 (gene 7040)
The test is described as follows: LTEA_HepaRG_TGFB1: Life Technologies and Expression Analysis (LTEA) Assay for Transforming Growth Factor (TGFB1) Transporter using HepaRG (AID 2283533). To be noted: mRNA level, 48 h; actives raise or lower the signal. The procedure, abridged:
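qRT-PCR readout of TGFB1 transcript in HepaRG lysates, normalized to three housekeeping genes; gain or loss of signal fitted relative to 0.5% DMSO vehicle. Exposure: 48 h, 8-point curve from 100 uM, duplicate wells.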

Read-out in test [8]: TIMP1, TIMP1 (gene 7076)
The test is described as follows: LTEA_HepaRG_TIMP1: Life Technologies and Expression Analysis (LTEA) Assay for TIMP1 using HepaRG (AID 2283534). The note with it: mRNA level, 48 h; actives raise or lower the signal. The procedure, abridged:
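HepaRG, 48 h exposure, 8-pt half-log series from 100 uM in 0.5% DMSO, duplicates; TIMP1 transcript by Fluidigm qRT-PCR, housekeeping-normalized; bidirectional curve fit vs DMSO baseline.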

Read-out in test [9]: Tumor necrosis factor receptor 1 (TNFRSF1A), TNFRSF1A (gene 7132)
The test is described as follows: LTEA_HepaRG_TNFRSF1A: Life Technologies and Expression Analysis (LTEA) Assay for Tumor necrosis factor receptor 1 (TNFRSF1A) using HepaRG (AID 2283535). The note with it: mRNA level, 48 h; actives raise or lower the signal. Put shortly:
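HepaRG, 48 h plating then 48 h chemical exposure, serum-free induction media; 8-pt CRC from 100 uM, half-log, 0.5% DMSO vehicle, duplicates. Readout: TaqMan qRT-PCR (Fluidigm), housekeeping-gene normalized; bidirectional fit vs DMSO.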

Read-out in test [10]: Thyroid Hormone Responsive (THRSP), THRSP (gene 7069)
The experiment in a line: LTEA_HepaRG_THRSP: Life Technologies and Expression Analysis (LTEA) Assay for Thyroid Hormone Responsive (THRSP) using HepaRG (AID 2283536). To be noted: mRNA level, 48 h; actives raise or lower the signal. Put shortly:
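Cell model: human HepaRG, approx. 100,000 cells/well, 0.5% DMSO vehicle. Exposure lasts 48 h; phenobarbital 1 mM serves as induction positive control. Gene expression is measured by qRT-PCR against three endogenous control genes.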

Read-out in test [11]: Cellular tumor antigen p53 (Homo sapiens) (UniProt P04637)
The experiment in a line: LTEA_HepaRG_TP53: Life Technologies and Expression Analysis (LTEA) Assay for Tumor Protein P53 (TP53) using HepaRG (AID 2283537). The note with it: mRNA level, 48 h; actives raise or lower the signal. Put shortly: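 TP53 transcript measured by qRT-PCR, normalized to three housekeeping genes, after 48 h treatment of human HepaRG cultures with chemicals from 100 uM downward in half-log steps (0.5% DMSO vehicle, serum-free induction medium). Up- or down-regulation fitted against DMSO.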

Read-out in test [12]: UDP glucuronosyltransferase (UGT1A1), UGT1A1 (gene 54658)
The experiment in a line: LTEA_HepaRG_UGT1A1: Life Technologies and Expression Analysis (LTEA) Assay for UDP glucuronosyltransferase (UGT1A1) using HepaRG (AID 2283538). The note with it: mRNA level, 48 h; actives raise or lower the signal. The procedure, abridged: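 HepaRG, 48 h chemical exposure (top 100 uM, half-log 8-pt, 0.5% DMSO vehicle), duplicate wells; qRT-PCR (TaqMan, Fluidigm array) for UGT1A1 mRNA, housekeeping-normalized; bidirectional curve fit vs DMSO baseline.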

Read-out in test [13]: UDP glucuronosyltransferase (UGT1A6), UGT1A6 (gene 54578)
The experiment in a line: LTEA_HepaRG_UGT1A6: Life Technologies and Expression Analysis (LTEA) Assay for UDP glucuronosyltransferase (UGT1A6) using HepaRG (AID 2283539). The note with it: mRNA level, 48 h; actives raise or lower the signal. The procedure, abridged:
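qRT-PCR readout of UGT1A6 mRNA (normalized to ACTB/GAPDH/POLR2A) in differentiated HepaRG cells after 48 h chemical exposure; 8 concentrations, top 100 uM, half-log steps, 0.5% DMSO. Bidirectional curve fit relative to DMSO baseline.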

Read-out in test [14]: X-box binding protein 1 (XBP1), XBP1 (gene 7494)
The experiment in a line: LTEA_HepaRG_XBP1: Life Technologies and Expression Analysis (LTEA) Assay for X-box binding protein 1 (XBP1) using HepaRG (AID 2283540). The note with it: mRNA level, 48 h; actives raise or lower the signal. Put shortly: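 HepaRG, 48 h exposure, 8-pt half-log CRC top 100 uM, 0.5% DMSO vehicle, duplicates. Readout: TaqMan qRT-PCR of XBP1 mRNA, housekeeping-normalised (ACTB/GAPDH/POLR2A); bidirectional fit vs DMSO baseline.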

The nature of test [15]: LTEA_HepaRG_LDH_cytotoxicity: Cytotoxicity Assessment in the Life Technologies and Expression Analysis (LTEA) Assay (AID 2283563; active = hit-call score of the fitted dose curve at least 0.9, where 1 is the maximum;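 for AC50: LDH activity released into spent culture medium as a marker of cell death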). The procedure, abridged:
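HepaRG (human liver line), 48 h exposure, 8-pt half-log series from 100 uM, 0.5% DMSO vehicle, duplicates. Read-out: LDH in spent medium. Positive-direction fit vs DMSO baseline.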

Test [16] can be described thus: ATG_XTT_Cytotoxicity: Cytotoxicity Assessment in the Attagene TRANS-FACTORIAL HepG2 Assay (AID 2283584; active = hit-call score of the fitted dose curve at least 0.9, where 1 is the maximum). The procedure, abridged:
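XTT readout of cell number in transfected HepG2 cells, 24 h post-dosing; DMSO serves as negative control and baseline, with activity taken as loss of viability signal.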

Test [17] can be described thus: TOX21_p53_BLA_p2_viability: Viability Assessment in the Tox21 HCT-116 p53 Agonism Beta-lactamase Assay, Phase 2 (AID 2283591; active = hit-call score of the fitted dose curve at least 0.9, where 1 is the maximum;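 note: actives lower the ATP signal meaning cytotoxicity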). The procedure, abridged:
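HCT-116 p53-bla cells (4000/well) rested 5 h at 37C, then received compounds in DMSO (217-fold dilution) for 16 h at 37C, 5% CO2. After the CCF4 read, CellTiter-Glo was added; ATP luminescence was read after 30 min at room temperature.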

Test [18] concerns the target Cellular tumor antigen p53 (Homo sapiens) (UniProt P04637). The test is described as follows: TOX21_p53_BLA_p2_ratio: Tox21 HCT-116 p53 Agonism Beta-lactamase Assay, Ratio, Phase 2 (AID 2283592; active = hit-call score of the fitted dose curve at least 0.9, where 1 is the maximum). The procedure, abridged:
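Readout: blue/green (460/530 nm) FRET emission ratio after 2 h CCF4-AM loading at room temperature, excitation 405 nm. HCT116 p53 bla cells, 16 h compound exposure at 37C, 5% CO2; agonist direction fitted against DMSO baseline.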

Test [19] is described as follows: TOX21_p53_BLA_p3_viability: Viability Assessment in the Tox21 HCT-116 p53 Agonism Beta-lactamase Assay, Phase 3 (AID 2283593; active = hit-call score of the fitted dose curve at least 0.9, where 1 is the maximum;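 note: cells exposed to compound for 16 h before reading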). The procedure, abridged: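 HCT-116 cells (4000/well) rested 5 h at 37C, then got DMSO compounds by pin tool (217-fold dilution) for 16 h at 37C, 5% CO2. After the bla read, CellTiter-Glo was added and luminescence read at 30 min, room temperature.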

Read-out in test [20]: solute carrier (SLCO1B1), SLCO1B1 (gene 10599)
The experiment in a line: LTEA_HepaRG_SLCO1B1: Life Technologies and Expression Analysis (LTEA) Assay for solute carrier (SLCO1B1) using HepaRG (AID 2283530). To be noted: mRNA level, 48 h; actives raise or lower the signal. The procedure, abridged:
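SLCO1B1 transcript read by qRT-PCR (Fluidigm arrays), normalized to three housekeeping genes, after 48 h chemical exposure of HepaRG cells; bidirectional concentration-response fitting versus 0.5% DMSO baseline. Eight-point half-log series, maximum 100 uM.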

Nuclear factor erythroid 2-related factor 2 (Homo sapiens), sequence (Q16236 whole entry, looked up): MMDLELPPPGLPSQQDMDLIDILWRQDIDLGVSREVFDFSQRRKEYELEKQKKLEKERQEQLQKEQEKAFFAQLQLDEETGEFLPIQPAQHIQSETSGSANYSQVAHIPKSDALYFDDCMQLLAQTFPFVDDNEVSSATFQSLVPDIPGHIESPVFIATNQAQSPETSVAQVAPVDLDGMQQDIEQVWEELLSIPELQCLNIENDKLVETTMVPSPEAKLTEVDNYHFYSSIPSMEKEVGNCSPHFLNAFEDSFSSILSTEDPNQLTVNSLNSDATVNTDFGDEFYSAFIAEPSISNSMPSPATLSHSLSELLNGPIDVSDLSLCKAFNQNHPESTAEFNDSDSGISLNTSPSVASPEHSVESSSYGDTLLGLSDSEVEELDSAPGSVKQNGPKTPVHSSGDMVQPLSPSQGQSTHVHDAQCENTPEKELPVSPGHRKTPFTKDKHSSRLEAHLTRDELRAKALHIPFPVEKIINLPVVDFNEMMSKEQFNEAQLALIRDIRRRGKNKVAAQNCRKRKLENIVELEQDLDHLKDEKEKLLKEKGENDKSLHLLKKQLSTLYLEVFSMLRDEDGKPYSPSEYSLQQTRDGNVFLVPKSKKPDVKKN
Signal transducer and activator of transcription 3 (Homo sapiens), sequence (P40763 whole entry, looked up): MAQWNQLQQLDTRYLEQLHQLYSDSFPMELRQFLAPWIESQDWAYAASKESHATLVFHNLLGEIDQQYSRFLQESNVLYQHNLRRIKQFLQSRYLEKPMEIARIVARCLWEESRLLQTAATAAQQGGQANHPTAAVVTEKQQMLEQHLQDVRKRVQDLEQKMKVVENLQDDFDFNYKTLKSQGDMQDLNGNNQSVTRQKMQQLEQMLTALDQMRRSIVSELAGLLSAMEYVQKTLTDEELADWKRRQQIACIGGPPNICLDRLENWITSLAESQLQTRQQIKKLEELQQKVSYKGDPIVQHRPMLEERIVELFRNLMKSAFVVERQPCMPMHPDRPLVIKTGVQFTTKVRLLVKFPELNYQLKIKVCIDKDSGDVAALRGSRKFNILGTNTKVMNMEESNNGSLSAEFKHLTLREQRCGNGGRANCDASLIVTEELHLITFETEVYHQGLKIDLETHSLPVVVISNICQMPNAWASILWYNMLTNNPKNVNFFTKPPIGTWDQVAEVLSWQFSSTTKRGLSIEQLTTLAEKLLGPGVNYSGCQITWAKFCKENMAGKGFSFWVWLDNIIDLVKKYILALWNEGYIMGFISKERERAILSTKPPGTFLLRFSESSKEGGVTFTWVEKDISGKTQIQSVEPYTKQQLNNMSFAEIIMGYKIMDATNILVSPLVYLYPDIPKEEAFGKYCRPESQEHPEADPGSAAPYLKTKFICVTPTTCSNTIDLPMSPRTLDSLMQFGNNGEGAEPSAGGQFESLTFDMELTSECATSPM
Cellular tumor antigen p53 (Homo sapiens), sequence (P04637 whole entry, looked up): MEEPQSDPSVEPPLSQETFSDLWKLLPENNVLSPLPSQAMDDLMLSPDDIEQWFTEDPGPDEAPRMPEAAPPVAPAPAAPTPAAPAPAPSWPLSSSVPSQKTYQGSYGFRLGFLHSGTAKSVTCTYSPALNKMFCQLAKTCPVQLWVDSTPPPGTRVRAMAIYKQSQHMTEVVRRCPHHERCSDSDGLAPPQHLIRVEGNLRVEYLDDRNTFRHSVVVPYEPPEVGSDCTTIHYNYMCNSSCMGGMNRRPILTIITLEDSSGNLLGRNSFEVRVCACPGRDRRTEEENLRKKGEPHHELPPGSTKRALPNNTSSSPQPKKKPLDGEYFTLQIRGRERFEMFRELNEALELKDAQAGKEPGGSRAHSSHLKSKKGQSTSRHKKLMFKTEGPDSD

One may read the AC50 as the midpoint of the concentration-response curve, whichever way the signal moves. With `CCOP(=O)(NC(C)C)Oc1ccc(SC)c(C)c1` (configuration not stated), the compound was classed as inactive in test [1], in test [2], in [3], in test [4], in test [5] and in test [6]. Moreover, the compound was classed as inactive in [7], in test [8], in test [9], in test [10], in test [11] and in test [13]. Moreover, the result in test [14], in test [15], in test [16], in [17], in test [18] and in [19] was inactive. Also, in test [12], the AC50 was 50 µM (active).

Turning to `CON=C(C(=O)OC)c1ccccc1CON=C(C)c1cccc(C(F)(F)F)c1`, the result in test [1], in test [2], in [3], in test [4], in test [20] and in test [5] was inactive. Besides, the result in [6], in test [7], in test [8], in [9], in [11] and in [13] was inactive. Besides, the compound was classed as inactive in test [14], in [15], in test [17] and in test [19]. For the same compound, the AC50 in test [10] is 50 µM (active); in test [12], 6.06 µM (active); in test [18], 1.25 µM (active).

With `CCCOCC(=Nc1ccc(Cl)cc1C(F)(F)F)n1ccnc1`, the call in test [1], in test [2], in [3], in [14] and in test [16] was inactive. The AC50 in test [4] was 50 µM (active); in [5] it was 66.6 µM (active); in [6], 92.4 µM (active); in test [7] it was 50 µM (active); in test [8] it was 88.9 µM (active); in [9] it was 93.7 µM (active). In addition, the AC50 was 19.1 µM (active) in test [10]; 86.9 µM (active) in [11]; 3.03 µM (active) in [12]; 69 µM (active) in [13]; 78.9 µM (active) in test [15]; 23.7 µM (active) in [17]. Also, the results for the AC50 in test [18] and in test [19] were 39.9 µM (active) and 35.4 µM (active), respectively.
